Compound activity deposited in PubChem by National Center for Advancing Translational Sciences (NCATS).
Shown are actives, neighbours in structure and some others; about 21% of the full set was active somewhere.
ELG1 repair inh: blocks ELG1-dependent DNA repair in HEK293T cells | HEK293T ELG1-luciferase reporter, luminescence, 16 h; DNA damage induced by 5-fluorouridine | Potency, µM (titrated, usually from 46.1 µM), actives largely listed as inhibitors | hit rate 2.3% among 330,000 | AID 504467; note: nearly all actives have a fitted effect of over 55% in size
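Cells (2,000 per well) received 5-fluorouridine plus test compound or DMSO and were incubated 16 hr at 37 °C, 5% CO2. Luciferase activity was read by luminescence 30 min after ONE-Glo addition; signal suppression marked inhibition of damage-induced ELG1 function.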
VP16 counter: counter-screen for ROR gamma inhibitors: Gal4-VP16 reporter. hit rate 3.5% among 310,000. Drosophila S2 Gal4-VP16 UAS-luciferase, luminescence, 20 h. AID 2546. Potency, µM (highest dose often 53.6 µM), actives largely listed as inhibitors;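 note: Gal4-VP16 expression switched on by copper sulfate through the metallothionein promoter; nearly all actives have a fitted effect of over 50% in size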
TDP1 cell noCPT: qHTS for Inhibitors of human tyrosyl-DNA phosphodiesterase 1 (TDP1): qHTS in cells in absence of CPT; hit rate 15% among 420,000; Potency, µM (top dose mostly 46.2 µM), actives largely listed as inhibitors; DT40 Tdp1-/- hTDP1 cells, no CPT, ATP luminescence, 48 h; note: nearly all actives have a fitted effect of over 55% in size
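Growth kinetics read by CellTiter-Glo luminescence after ≥48 hr at 37 °C. Cells: DT40 Tdp1-/- stably carrying human TDP1, 400 per well, compound exposure in the absence of CPT (DMSO vehicle).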
IL-1B inflam inh: inflammasome signaling inhibition, IL-1 beta readout; THP-1 LPS/ATP IL-1B secretion, AlphaLISA, 16 h; hits give low values; activity change, % at 57.5 µM; hit rate 4.7% among 360,000; AID 743279; in the data active = activity change below about -50%; inconclusive = mostly about -30% to -49%
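THP-1 cells pretreated 1 hr with compounds (up to 57.5 uM final), then stimulated with LPS (250 ng/mL final) plus ATP (1.25 mM final); secreted IL-1B measured by AlphaLISA after 16 hr, decreased signal indicating inhibition.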
TDP1 cell CPT: growth inhibition of DT40 Tdp1-/-;hTDP1 cells with camptothecin (screen for TDP1 inhibitors). chicken DT40 Tdp1-/-;hTDP1 cells + 20 nM CPT, ATP luminescence, 48 h. Potency, µM (series often up to 46.2 µM), hits mostly inhibitors. hit rate 12% among 420,000. AID 686979; note: nearly all actives have a fitted effect of over 55% in size
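Chicken DT40 Tdp1-/- cells complemented with human TDP1, 400 cells/well, exposed to compounds plus 20 nM camptothecin for at least 48 h at 37 C; viability read as ATP content by CellTiter-Glo luminescence.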
RORgamma inh: ROR gamma (mouse) transcription inhibition | Potency, µM (titrated, usually from 53.6 µM), usual class: inhibitors | P51450 | hit rate 5.4% among 310,000 | Drosophila S2 Gal4-RORgamma UAS-luciferase reporter, 20 h | AID 2551; note: nearly all actives have a fitted effect of over 60% in size
Target sequence (P51450 whole entry, looked up, the tested form may be a part): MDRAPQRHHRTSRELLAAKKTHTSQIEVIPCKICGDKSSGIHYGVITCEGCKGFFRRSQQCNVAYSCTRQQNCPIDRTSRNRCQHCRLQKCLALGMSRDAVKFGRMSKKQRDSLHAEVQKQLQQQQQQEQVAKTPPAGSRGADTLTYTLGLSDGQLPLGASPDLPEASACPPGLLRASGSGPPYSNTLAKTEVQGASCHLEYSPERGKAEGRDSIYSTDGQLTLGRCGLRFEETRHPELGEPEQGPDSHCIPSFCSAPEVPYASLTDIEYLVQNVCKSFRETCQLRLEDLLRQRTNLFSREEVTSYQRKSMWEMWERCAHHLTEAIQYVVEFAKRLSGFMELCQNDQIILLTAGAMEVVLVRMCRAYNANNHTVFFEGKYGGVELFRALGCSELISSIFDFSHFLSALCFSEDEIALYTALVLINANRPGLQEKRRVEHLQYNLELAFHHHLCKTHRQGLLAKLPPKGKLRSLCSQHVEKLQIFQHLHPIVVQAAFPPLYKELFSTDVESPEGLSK
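Using a luciferase readout, inhibitors were identified by reduced reporter activity in Drosophila cells coexpressing a copper-inducible Gal4–ROR gamma fusion and UAS-driven Photinus luciferase, incubated 20 hr after 700 uM copper sulfate.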
Hits are given with their value; . = inactive; ? = inconclusive; / = no result shown; [ ] = dose if it differs, or a comment. Unless noted, calls come from the whole dose curve; as a rule, active = well fitted curve in the direction sought with a large enough effect; inconclusive = small, poorly fitted or top-dose-only effect, or another doubt; inactive = no such curve, though single readings can be large; an effect the other way counts as inactive or inconclusive.

SMILES | ELG1 repair inh | VP16 counter | TDP1 cell noCPT | IL-1B inflam inh | TDP1 cell CPT | RORgamma inh
COc1ccc(C(=O)NCC(c2cccs2)N2CCOCC2)cc1OC (centres undefined) | . | / | . | . | . | /
CCOC(=O)c1ccc(NC(=S)NC2CCCC2)cc1 | ? | ? | . | . | . | ?
COc1ccc(NC(=O)c2ccc(C)cc2)cc1 | ? | ? | . | . | . | .[1.91 µM]
COC(=O)[C@H]1C[C@H](OC(=O)NCc2ccccc2F)[C@@]2(O)CN(S(=O)(=O)c3ccc(C)cc3)CC2[C@H]1C(=O)OC (some centres undefined) | / | / | 23µM | . | ? | /
COc1cc(C(CCN2CCOCC2)c2c(OC)cc(OC)c3c(C)cc(=O)oc23)cc(OC)c1OC (centres undefined) | . | . | . | . | ? | .
C[C@]12CCC(=O)C=C1CC[C@@H]1[C@@H]2CC[C@@]2(C)[C@H]1CC[C@]2(O)C(=O)CO | . | . | ? | . | ? | .
O=C(c1cnc(N2CCCCC2)c2ccccc12)N1CCN(c2ccccc2F)CC1 | / | / | ? | / | 16.4µM | /
Cc1ccc(C)c(N2CCN(C(=O)c3ccc(CS(=O)(=O)c4ccccc4C)o3)CC2)c1 | 26µM | . | 18µM | . | 18µM | .
COc1ccc(C(=O)CC(=O)C(=O)Nc2cccc([N+](=O)[O-])c2C)cc1 | . | ? | 16µM | . | 21µM | 10µM
COc1cccc(C(O)C2OC(=O)c3ccccc32)c1OC (centres undefined) | / | / | 9.2µM | . | . | /
CCN(CC)c1ccc(C(=C2C=CC(=[N+](CC)CC)C=C2)c2ccccc2)cc1 | / | 35µM | 0.15µM | -120 | 0.16µM | 2.5µM
CCOC(=O)N1CCN(C(=O)CCc2ccc(S(=O)(=O)NCCc3ccccc3)cc2)CC1 | 15µM | . | ? | . | ? | ?
COc1ccc(-c2cc(C(F)(F)F)nc(SCCC(=O)N3CCCC3)n2)cc1 | ? | . | ? | -52 | ? | .
CCCc1cc(=O)[nH]c2nnc(SCCC(C)C)n12 | / | / | . | / | . | /
COc1ccccc1-n1cnnc1SCC(=O)Nc1cc(C(C)(C)C)nn1-c1ccccc1 | ? | ? | 13µM | . | 10.3µM | ?
COc1ccccc1-c1cc(=O)c2c(O)ccc([N+](=O)[O-])c2o1 | . | . | 5.2µM | . | 3.7µM | .
Fc1cccc(CSc2nc(NCCc3ccccc3)c3ccccc3n2)c1 | / | / | 23.1µM | / | 16.4µM | /
CCCOc1ccc(-c2nc(N3CCCCC3)c3ccccc3n2)cc1 | / | / | . | / | . | /
COc1cccc(CNc2ncnc3ccc(-c4c(C)noc4C)cc23)c1 | . | ? | / | / | / | ?
CCOC(=O)Cc1c(C)c2c(C)nn(-c3ccccc3)c2oc1=O | ? | . | ? | . | . | .
Cc1ccc(C(=O)CSc2ccc(-c3cccnc3)nn2)cc1 | . | 2.51µM | ? | . | . | 112µM
CCc1ccc(CN2C(=O)c3ccccc3C2C(=O)NC2CCCCCC2)cc1 (centres undefined) | / | / | . | / | . | /
COc1ccc(-c2nc3ccccc3n3c(-c4ccccc4)c4c(=O)n(C)c(=O)n(C)c4c23)cc1OC | / | / | ? | / | . | /
O=C1C=CC(=O)N1c1ccccn1 | / | / | ? | . | ? | /
Cc1nc(C)n(CC(=O)NCC2Cc3cc(-c4ccsc4)cc(Cl)c3O2)n1 (centres undefined) | / | / | ? | / | . | /
SMILES | ELG1 repair inh | VP16 counter | TDP1 cell noCPT | IL-1B inflam inh | TDP1 cell CPT | RORgamma inh
COc1ccc(-c2csc3ncnc(Nc4ccccc4)c23)cc1 | / | / | . | / | . | /
NC(=O)CC(NC(=O)c1cccc(Br)c1)c1ccc(NC2CCCCCCC2)c([N+](=O)[O-])c1 (centres undefined) | . | . | 16.4µM | . | ? | .
CCN1CCN(c2oc(-c3ccccc3)nc2S(=O)(=O)c2ccc(C)cc2)CC1 | . | / | ? | -55.7 | ? | /
COc1ccccc1Nc1nnc(SCC2CCCCO2)s1 (centres undefined) | ? | . | ? | . | 6.51µM | .
O=C(NC(=O)c1csnn1)Nc1ccccc1Cl | ? | . | . | . | . | .
CC1CCN(C(=O)CN2CCSc3ccccc32)CC1 | / | / | . | / | . | /
Cc1c(N=C=O)cccc1N=C=O | / | . | / | / | / | .
COc1cc(C(=O)C(O)c2ccc(O)c(OC)c2)ccc1O (centres undefined) | / | / | . | . | . | /
Cc1cccn2c(=O)c(/C=C(\C#N)C(N)=O)c(N3CCN(Cc4ccc5c(c4)OCO5)CC3)nc12 | ? | . | ? | -51.4 | ? | .
